Inconclusive results are not listed. A call without a number means that no potency is given here. The source made the active and inactive calls. Calls follow the shape of the dose curve; as a rule, active = well fitted cell-killing curve with a large enough effect in the repeat runs; inconclusive = weak or mixed curves, or effect the other way; inactive = no such curve, though single readings can be large or run the other way.
Potency is read from the fitted curve at half-maximal effect.

The test in a line: qHTS assay to identify small molecule antagonists of the glucocorticoid receptor (GR) signaling pathway - cell viability counter screen (AID 720693). Also: nearly all actives have a fitted effect of over 55% in size. To be noted: GR-bla HeLa viability, CellTiter-Glo luminescence, 18 h, with 5 nM dexamethasone present; series mostly up to 58.5 µM. The source says: National Center for Advancing Translational Sciences [NCATS]
NIH Chemical Genomics Center [NCGC]
U.S. Environmental Protection Agency [EPA]
National Institutes of Environmental Health Sciences [NIEHS]
National Toxicology Program [NTP]
U.S. Food and Drug Administration [FDA]
The Glucocorticoid receptor (GR) is one of the members of the nuclear receptor family of ligand-dependent transcription factors. GR plays a critical role in carbohydrate, protein and lipid metabolisms and programmed cell death. CellSensor GR-bla HeLa cell line (Invitrogen) contains a beta-lactamase reporter gene under the control of the glucocorticoid response element stably integrated into HeLa cells, a cervical cancer cell line that expresses glucocorticoid receptor. The activation of the reporter gene under culture conditions can be detected by fluorescence intensity. This cell line has been used to screen the Tox21 10K compound library and to identify the compounds that inhibit the GR signaling. The cytotoxicity of the Tox21 compound library against the GR-bla HeLa cell line was tested in parallel by measuring the cell viability using CellTiter-Glo assay in the same wells.
Tox21 Assay Protocol Summary:
The GR-bla HeLa cells were dispensed at 1500 cells/5 ul/well in 1536-well black wall/clear bottom plates using a Multidrop Combi (ThermoFisher Scientific, Waltham, MA) dispenser. After the assay plates were incubated at a 37 C/5% CO2 incubator for 4 hours, 23 nL of compounds dissolved in DMSO, positive controls or DMSO only was transferred to the assay plate by a pintool station (Kalypsys, San Diego, CA), followed by addition of 1 uL of dexamethasone (5 nM, final concentration in the well). The plates were incubated at 37 C for 18 hours. After 1 uL of LiveBLAzerTM B/G FRET substrate was added using a Flying Reagent Dispenser (Aurora Discovery, San Diego, CA), the plates were incubated at room temperature (RT) for 2 hours, and fluorescence intensity was measured by an Envision plate reader (PerkinElmer, Shelton, CT). After measurement of bla assay, 3 ul CellTiter-Glo (Promega, Madison, WI) was added to measure the cytotoxicity and the plates were then incubated at RT for 30 min. The luminescence was measured using a ViewLux (Perkin Elmer) plate reader.
(In general: Quantitative high-throughput screening tests each substance at several concentrations.)
As to `COc1ccc2c3c1O[C@H]1[C@H](O)CC[C@H]4[C@@H](C2)N(C)CC[C@@]341`, the Potency entry was “inactive”.

Regarding `O=C(O)[C@H](O)[C@@H](O)C(=O)O`, the Potency entry was “inactive”.

Regarding `CC(C)=CCN1CC[C@@]2(C)c3cc(O)ccc3C[C@@H]1[C@@H]2C`, the Potency entry is “inactive”.

In the case of `ClC1(Cl)C2(Cl)C3(Cl)C4(Cl)C(Cl)(Cl)C5(Cl)C3(Cl)C1(Cl)C5(Cl)C24Cl` (stereo not given), the Potency result was “inactive”.

Take `CCCCC(CC)COC(=O)OOC(C)(C)C` (stereo not given): the Potency entry is “inactive”.

For the compound `[O-][Cl+3]([O-])([O-])O`, the Potency entry was “inactive”.

Take `Oc1cc(Cl)cc(Cl)c1`: the Potency entry was “inactive”.

Take `c1ccc2nc(N3CCNCC3)ccc2c1`: the Potency result was “inactive”.

With `Oc1cc(Cl)c(Cl)c(Cl)c1Cl`, the Potency is 21.4 µM (active).

Turning to `C[N+]1(C)[C@@H]2CC[C@H]1CC(OC(=O)C(CO)c1ccccc1)C2` (stereo not given in full), the Potency entry is “inactive”.

Regarding `CN1CCc2cc3c(cc2C1O)OCO3` (stereo not given), the Potency result is “inactive”.

On to `CN=C=O`, for which the Potency entry is “inactive”.

In the case of `CC[C@]1(O)CC[C@H]2[C@@H]3CCC4=CCCC[C@@H]4[C@H]3CC[C@@]21C`, the Potency is 3.01 µM (active).

`FC(F)C(F)(F)OCC(Cn1cncn1)c1ccc(Cl)cc1Cl` (stereo not given): the Potency entry is “inactive”.

On to `O=C(NC(=O)c1ccccc1Cl)Nc1ccc(OC(F)(F)F)cc1`, for which the Potency result is “inactive”.

For `Cc1c([N+](=O)[O-])cc2c(c1[N+](=O)[O-])C(C)(C)CC2(C)C`, the Potency entry was “inactive”.

On to `S=C=Nc1ccccc1`, for which the Potency result is “inactive”.

As to `CC(=O)[O-].CC(=O)[O-].O.O.O.[Pb+2]`, the Potency entry was “inactive”.

As to `O=[N+]([O-])c1ccccc1-c1ccccc1`, the Potency result is “inactive”.

On to `CCC1(CC)C(=O)N=C(O)NC1=O`, for which the Potency entry was “inactive”.

Take `[Cl-].[Cl-].[Sn+2]`: the Potency entry is “inactive”.

With `O.O.O.O=C([O-])[C@H]([O-])[C@@H]([O-])C(=O)[O-].O=C([O-])[C@H]([O-])[C@@H]([O-])C(=O)[O-].[K+].[K+].[Sb+3].[Sb+3]`, the Potency entry was “inactive”.

Take `O=C1C(Cl)=C(Cl)C(=O)C(Cl)=C1Cl`: the Potency was 38.9 µM (active).

As for `CCOP(=O)(OCC)Oc1nc(Cl)c(Cl)cc1Cl`, the Potency entry was “inactive”.

As for `C#CCO`, the Potency result was “inactive”.

With `c1ccc(N=NNc2ccccc2)cc1`, the Potency entry is “inactive”.

Regarding `CCC[CH2][Sn]([CH2]CCC)([CH2]CCC)[CH2]CCC`, the Potency is 54.9 µM (active).

Regarding `CCN(CC)C(=S)S`, the Potency entry is “inactive”.

`C=CCOC(=O)c1ccccc1N`: the Potency result was “inactive”.

With `CCCCON=O`, the Potency result is “inactive”.

For the compound `N#CCCl`, the Potency result was “inactive”.

As for `O=NN(CCO)CCO`, the Potency result was “inactive”.

Consider `N#Cc1sc2c(=O)c3ccccc3c(=O)c=2sc1C#N`, for which the Potency was 0.49 µM (active).

In the case of `CNC(=O)O/N=C(\C)C(C)S(C)(=O)=O` (stereo not given), the Potency result is “inactive”.

Take `COP(=O)(OC)O/C(=C\Cl)c1cc(Cl)c(Cl)cc1Cl`: the Potency result was “inactive”.

As for `CCCCN(CCCC)C(=S)[S-].CCCCN(CCCC)C(=S)[S-].[Ni+2]`, the Potency result is “inactive”.

Consider `OCC(Br)CBr` (stereo not given), for which the Potency result is “inactive”.

Regarding `COc1cnc(OC)n2nc(NS(=O)(=O)c3c(OCC(F)F)cccc3C(F)(F)F)nc12`, the Potency entry was “inactive”.

In the case of `CC1(C)C(C=C(Cl)Cl)C1C(=O)OC(C#N)c1ccc(F)c(Oc2ccccc2)c1` (stereo not given), the Potency entry is “inactive”.

As for `CC(C)[C@@H](Nc1ccc(C(F)(F)F)cc1Cl)C(=O)OC(C#N)c1cccc(Oc2ccccc2)c1` (stereo not given in full), the Potency result was “inactive”.
